Bioassay records (PubChem BioAssay)
HT1080NT lethal: kills 2HG-producing HT-1080-NT fibrosarcoma cells; HT-1080-NT fibrosarcoma viability, CellTiter-Glo ATP luminescence, 48 h; Potency, µM (doses to about 46.1 µM), hits mostly cytotoxic; actives 1.6% (n = 360,000); AID 686970;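 also: NT is the 2HG producing partner of a matched IDH1 knockdown line; nearly all actives have a fitted effect of over 55% in size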
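Viability by CellTiter-Glo luminescence after 48 h compound exposure at 37C of HT-1080-NT cells (750/well, RPMI, 5% FBS). % activity scaled between DMSO wells and medium-only wells, then curve-fitted and categorized by curve class.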
MCF10A rerep: DNA re-replication induction in MCF 10a cells | MCF 10A DNA re-replication, Hoechst nuclear intensity, 48 h | Potency, µM (top dose mostly 46.1 µM), usual class: activators | actives 2.9% (n = 350,000) | AID 624296; also: nearly all actives have a fitted effect of over 50% in size
KB-V1 MDR tox: KB-V1 MDR subline cytotoxicity; actives 3.4% (n = 400,000); Potency, µM (doses to about 46.1 µM), usual class: cytotoxic; KB-V1 MDR cells viability, CellTiter-Glo, 72 h; also: nearly all actives have a fitted effect of over 60% in size
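qHTS viability screen in drug-selected KB-V1 MDR cells: 72 h compound treatment at 37 degrees C, ATP luminescence end point.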
HT1080 IDH1KD tx: kills HT-1080 cells with IDH1 knockdown; AID 686971; HT-1080 IDH1 knockdown viability, ATP luminescence, 48 h; actives 2% (n = 360,000); Potency, µM (doses to about 46.1 µM), actives largely listed as cytotoxic
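Knockdown cells (IDH1KD HT-1080) received compounds 2 h after plating at 750 cells/well and were kept 48 h at 37 °C in 5% FBS RPMI. A CellTiter-Glo luminescence read gave % activity for curve fitting.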
SW480 rerep: induces DNA re-replication in SW480 colon adenocarcinoma cells; SW480 DNA re-replication, Hoechst DNA content imaging, 48 h; Potency, µM (top dose mostly 46.1 µM), usual class: activators; actives 1.8% (n = 340,000); also: nearly all actives have a fitted effect of over 55% in size
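DNA re-replication was detected as more nuclei of elevated Hoechst intensity after 48 hr exposure to compound (23 nL pinned per well of 250 cells).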
KB-3-1 cytotox: kills parental KB-3-1 adenocarcinoma cells; KB-3-1 viability, CellTiter-Glo ATP luminescence, 72 h; Potency, µM (titrated, usually from 46.1 µM), most hits filed as cytotoxic; actives 1.4% (n = 400,000); also: nearly all actives have a fitted effect of over 60% in size
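Parental KB-3-1 adenocarcinoma cells in phenol-red-free DMEM with 10% FBS were pin-treated with compounds at several concentrations, incubated 72 h at 37 °C, and viability read by CellTiter-Glo luminescence; concentration-effect curves were fitted after normalization.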
Large screens that a line does not name were inactive. Compounds with a hit are over-represented: about 7.9% of the library has one in this group of screens. Calls follow the shape of the dose curve; as a rule, active = well fitted curve in the direction sought with a large enough effect; inconclusive = small, poorly fitted or top-dose-only effect, or another doubt; inactive = no such curve, though single readings can be large; an effect the other way counts as inactive or inconclusive.

Cc1cccc(N=C2NC(=O)C(CO)(CO)S2)c1	none
COc1cc2nc(N3CCCN(C)CC3)nc(N(C)C)c2cc1OC	none (no result: MCF10A rerep, KB-V1 MDR tox, SW480 rerep, KB-3-1 cytotox)
O=C(NCCOc1ccccc1F)c1cccc(S(=O)(=O)N2CCN(c3ccccc3)CC2)c1	KB-V1 MDR tox 13µM, SW480 rerep inconclusive
Cc1nn(CC(=O)NC2CC2)c(=O)c2cc3ccccc3n12	none (no result: HT1080NT lethal, MCF10A rerep, HT1080 IDH1KD tx, SW480 rerep)
CN1CCN(c2nc(-c3cccc([N+](=O)[O-])c3)nc3ccccc23)CC1	HT1080NT lethal inconclusive, MCF10A rerep 23µM, HT1080 IDH1KD tx inconclusive, SW480 rerep 23µM
COc1cccc(C(=O)NCc2ccc3[nH]c(C)cc3c2)c1	MCF10A rerep inconclusive
CCOC(=O)c1ccc(NC(=O)c2sc3nc(N4CCOCC4)c4c(c3c2N)CCCC4)cc1	MCF10A rerep 2.1µM, SW480 rerep inconclusive
Oc1cc(NCCN2CCOCC2)cc2cccnc12	MCF10A rerep inconclusive, SW480 rerep inconclusive, KB-3-1 cytotox 14.6µM (no result: HT1080NT lethal, HT1080 IDH1KD tx)
COc1ccccc1C(=O)NC(=S)NNC(=O)c1sc2ccccc2c1Cl	HT1080NT lethal inconclusive, MCF10A rerep 5.2µM, HT1080 IDH1KD tx inconclusive
CC1CCN(C(C)C(=O)Nc2cc(S(=O)(=O)N3CCCCC3)ccc2Cl)CC1 (stereo unspecified)	KB-V1 MDR tox 15µM, KB-3-1 cytotox inconclusive
O=C(CCNc1ccc(Br)cc1)c1cccc([N+](=O)[O-])c1	HT1080NT lethal 23.1µM, MCF10A rerep inconclusive, HT1080 IDH1KD tx inconclusive
CCOC(=O)c1c(-c2ccc(F)cc2)csc1NC(=O)c1c(-c2ccccc2)noc1C	MCF10A rerep inconclusive, KB-V1 MDR tox inconclusive, HT1080 IDH1KD tx inconclusive, SW480 rerep inconclusive
Cc1ccc(C2=NOC(=O)/C2=C\c2ccc(C)o2)cc1	MCF10A rerep 16µM, SW480 rerep inconclusive
CCOc1ccccc1N1CCN(C(=O)CSc2ccc3c(c2)OCCO3)CC1	KB-V1 MDR tox 12µM
Cc1ccc(S(=O)(=O)Nc2ccc(-c3csc(-c4ccccc4)n3)cc2)cc1	MCF10A rerep 11.6µM, KB-V1 MDR tox inconclusive, SW480 rerep inconclusive
Cc1nn(C)c(C)c1NC(=O)CSc1nnc(C)n1-c1ccccc1	none
Cc1cc(C)nc(SC2CC(=O)N(c3ccc(Cl)cc3)C2=O)n1 (stereo unspecified)	MCF10A rerep inconclusive
CSc1nc(NCC(C)C)c2c3c(sc2n1)CN(C)CC3	KB-V1 MDR tox 18µM, HT1080 IDH1KD tx inconclusive
CCOC(=O)c1cc(-c2ccccc2)sc1NC(=O)CSc1nnc(N)s1	KB-V1 MDR tox inconclusive
C/C(CC(=O)Nc1ccc(C)c(Cl)c1)=N\NC(=O)Cc1ccccc1	KB-V1 MDR tox inconclusive
O=C(NCCCl)Nc1ccccc1OCCOc1ccccc1NC(=O)NCCCl	none
COc1ccc(C(=O)C(OC(=O)c2ccccc2)c2ccccc2)cc1 (stereo unspecified)	KB-V1 MDR tox 13µM
COC(=O)c1sc(NC(=O)c2ccc([N+](=O)[O-])o2)c(C#N)c1C	MCF10A rerep 2.9µM, SW480 rerep 3.3µM, KB-3-1 cytotox inconclusive
CCCN1CCN(CCCNC(=O)c2cc3c(=O)[nH]c4ccc(C)cc4c3s2)CC1	HT1080NT lethal 21µM, HT1080 IDH1KD tx 26µM
COc1cccc(-c2cc(NC=O)c3ncc(-c4ccc(C(C)=O)cc4)n3c2)c1	HT1080NT lethal 18µM, KB-V1 MDR tox 18µM, HT1080 IDH1KD tx 10µM, KB-3-1 cytotox 5.2µM (no result: MCF10A rerep, SW480 rerep)
COc1c(C)cc(NS(=O)(=O)c2ccc3c(c2)OCCO3)cc1C	KB-3-1 cytotox inconclusive (no result: HT1080NT lethal, MCF10A rerep, HT1080 IDH1KD tx, SW480 rerep)
CC(C)=CC(=O)OCC(=O)Nc1ccc(Cl)cn1	KB-V1 MDR tox inconclusive
CC(C)(C)OC(=O)N1CCC(c2c(C(=O)NCc3ccccc3)cnn2-c2cccc(F)c2)CC1	none (no result: HT1080NT lethal, MCF10A rerep, HT1080 IDH1KD tx, SW480 rerep)
COc1ccccc1C(C)NCC(=O)c1c(C)[nH]c2ccccc12 (stereo unspecified)	none (no result: HT1080NT lethal, MCF10A rerep, HT1080 IDH1KD tx, SW480 rerep)
CCC(=O)NC(c1ccc([N+](=O)[O-])cc1)c1c(O)ccc2ccccc12 (stereo unspecified)	HT1080NT lethal inconclusive, MCF10A rerep inconclusive, HT1080 IDH1KD tx inconclusive
CCc1cc2c3c(c1)C1(C(=O)N3C(C)(C)C=C2C)C(C#N)=C(N)Oc2[nH]c(=O)[nH]c(=O)c21 (stereo unspecified)	HT1080NT lethal 23.1µM, MCF10A rerep inconclusive, KB-V1 MDR tox inconclusive, HT1080 IDH1KD tx 16.4µM, SW480 rerep 4.11µM, KB-3-1 cytotox inconclusive
COC(=O)[C@@]1(Sc2ccc(C)cc2)CC(=O)N(C(=O)/C=C/c2ccccc2)[C@@H]1c1ccccc1	HT1080NT lethal inconclusive, HT1080 IDH1KD tx inconclusive, KB-3-1 cytotox inconclusive (no result: MCF10A rerep, SW480 rerep)
COC(=O)[C@@]1(Cc2ccc(F)cc2)[C@H]2c3cc(C(=O)N4CCCC4)n(CC4CC4)c3C[C@H]2CN1C(=O)c1ccccc1	HT1080NT lethal inconclusive, KB-V1 MDR tox inconclusive, HT1080 IDH1KD tx inconclusive (no result: MCF10A rerep, SW480 rerep)
Cc1ccccc1NC(=O)c1sc2nc(N3CCOCC3)c3c(c2c1N)CCCC3	MCF10A rerep inconclusive
Cc1ccc(Nc2nc(CSc3nnnn3C)cs2)cc1	KB-V1 MDR tox 23.1µM
O=P(O)(OCc1ccccc1)OCc1ccccc1	none
CCOc1ccc(NC(=O)c2sc3nc(N4CCOCC4)c4c(c3c2N)CC(C)(C)OC4)cc1	KB-3-1 cytotox 7.3µM
COc1ccccc1C(=O)NC(=O)COC(=O)CNC(=O)c1ccc(Cl)cc1Cl	none
COC(CN(C)C(C(=O)NC1CCCCC1)c1ccccc1)OC (stereo unspecified)	KB-V1 MDR tox inconclusive
CC(CNC(=O)COC(=O)c1cccnc1Cl)c1ccccc1 (stereo unspecified)	none
COC(=O)c1ccc(CNC(=O)COC(=O)c2ccccc2-c2ccccc2)cc1	none
COc1ccc(C(C)(C)C)cc1NC(=O)c1cc(S(=O)(=O)N(C)C)ccc1N1CCCC1	KB-V1 MDR tox 23µM
O=C(OCc1ccccc1)N1CCC2CC1c1c2cccc1N1CCOCC1 (stereo unspecified)	none (no result: MCF10A rerep, SW480 rerep)
CC(C)(C)c1cc(OC(=O)c2ccccc2F)ccc1O	HT1080NT lethal 33µM, HT1080 IDH1KD tx 21µM
